This note sets out measurements from PubChem BioAssay.

For orientation: viability means a read-out of living cells in per cent, often relative to untreated cells. Broadly, the inhibition is the percentage by which the read-out fell short of the control.

A short description of experiment [1]: EMT-state selective cytotoxicity in co-culture – imaging, PC-3E GFP, TEM4-18 mCherry, primary screen (AID 1345086;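 active = compounds killing one labelled cell type while sparing the other, by normalised counts and ratio limits, not self-fluorescent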;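 for all read-outs here: cells exposed to compound for 72 h before imaging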;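 for red/green cell ratio (normalised): normalised mesenchymal count divided by normalised epithelial count so high means epithelial killing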). Conditions: PC-3E GFP / TEM4-18 mCherry co-culture, imaging cell counts, at 1 µM; for red/green cell ratio (normalised): actives lie on both sides, counts scaled to control wells, 1 = unselective.
Experiment [2] can be described thus: viability loss with induced miR-34 in A549 – imaging, A549 dox-inducible miR-34, nuclei and caspase counts, primary screen (AID 1347080). The note with it: A549 miR-34 inducible, Hoechst nuclei count, 48 h.
The target of experiment [3] is NAD(+) hydrolase SARM1 (Homo sapiens) (UniProt Q6SZW1). The experiment in a line: blocking NAD cleavage by SARM1 SAM-TIR – cell lysate, NAD-Glo luminescence (AID 1508614;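 active = compound whose remaining NAD level is above about 45 nM, limit read from the data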;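 note: higher remaining NAD means stronger inhibition of SARM1 NADase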). The note with it: SAM-TIR HEK293T lysate NADase, at 1 µM, stronger effect = higher value.
The nature of experiment [4]: P. berghei load reduction in hepatocytes – cell-based, HepG2, luciferase luminescence, HepG2 viability, primary screen (AID 624349; in the data active = parasite load remaining mostly below about 12%, no sharp cut-off; inactive = mostly above about 10%;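 note: 100% = mean of DMSO negative control wells on the same plate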). The note with it: P. berghei liver stage in HepG2, luciferase luminescence, concentration not given here; parasite load remaining: stronger effect = lower value; viability: measured here: HepG2 viability without parasites.
Experiment [5] deals with Mitogen-activated protein kinase 7 (Homo sapiens) (UniProt Q13164). The experiment in a line: Gal4-ERK5 driven luciferase induction – cell-based, HTS, primary screen (AID 1508626;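 active = luciferase signal above three times the same-plate solvent-only control wells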;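 note: luciferase driven by Gal4-ERK5 fusion binding five Gal4 sites before minimal TATA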). Conditions: HeLa Gal4-ERK5 transactivation, 18 h, at 5 µM, stronger effect = higher value.
Experiment [6] can be described thus: blockers of polyQ-driven CASP3 activation – cell-based (AID 1583). The note with it: polyglutamine-induced caspase-3 activation, cell assay; stronger effect = higher value;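 tested at 10 µM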.
Experiment [7] in a line: yeast 75Q aggregation reduction – 75Q-TubU reporter (AID 1593). The note with it: Yeast 75Q polyglutamine aggregation reporter.
The nature of experiment [8]: restoration of touch response, mutant HTT neurons – whole organism, C. elegans mechanosensory neurons, N-terminal huntingtin (AID 1599). Conditions: C. elegans polyQ-huntingtin mechanosensory neurons, stronger effect = higher value.
Experiment [9] can be described thus: blockers of cytochrome c efflux from mitochondria – biochemical, purified mitochondria (AID 1603).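 Note: mouse liver mitochondria challenged with calcium chloride; signal normalized to the plate average as 100%.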 Conditions: stronger effect = lower value.
Experiment [10] can be described thus: polyglutamine aggregate formation blockers (AID 1604). Conditions: polyglutamine-induced protein aggregation inhibition assay; stronger effect = higher value; tested at 2.5 µM.
Experiment [11] can be described thus: glutamate transport activators, MN-1 cells, MN-1 cell line (AID 1612).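 Note: tested at 1 µM final; 0% = mean of DMSO vehicle wells on each plate; positive means more glutamate uptake than control and negative means less.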 Conditions: MN-1 motor neuron cells, stronger effect = higher value.
Experiment [12] in a line: GFP-Q80 aggregate reduction, neuronal-like cells, cell-based, NGF-treated PC12, GFPQ80 (AID 1614).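 Note: lower means fewer inclusions and 0 means no inclusions at all.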 The note with it: PC12 NGF-treated GFP-polyQ80 inclusion reduction.
The nature of experiment [13]: 75Q-TubH aggregate inhibition, S. cerevisiae, yeast (AID 1616). The note with it: S. cerevisiae 75Q-TubH polyglutamine aggregation suppression; stronger effect = higher value.
Where [14] appears, read: measured here: epithelial PC-3E GFP cell survival.
Where [15] appears, read: measured here: mesenchymal TEM4-18 mCherry cell survival.
Where [16] appears, read: stronger effect = lower value, cell number ratio, induced over uninduced.
[17] abbreviates: measured here: relative caspase fold change +Dox/-Dox.
Where [18] appears, read: measured here: total cells with miR-34 induction, stronger effect = lower value.
Setting [19] is: measured here: total cells without miR-34 induction.

SMILES strings stand for the structures. “And” between values parts separate entries of the source, which are not always exact repeats. Identical values can stand only once. For part of these data: Entries with a potency or affinity are not part of this list. The source made the active and inactive calls.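 Rule for the calls, unless noted: active = compounds whose cell count with miR-34 switched on is under 0.7 times the count with it off; inactive = the rest.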

Sequence of NAD(+) hydrolase SARM1 (Homo sapiens) (Q6SZW1 whole entry, looked up): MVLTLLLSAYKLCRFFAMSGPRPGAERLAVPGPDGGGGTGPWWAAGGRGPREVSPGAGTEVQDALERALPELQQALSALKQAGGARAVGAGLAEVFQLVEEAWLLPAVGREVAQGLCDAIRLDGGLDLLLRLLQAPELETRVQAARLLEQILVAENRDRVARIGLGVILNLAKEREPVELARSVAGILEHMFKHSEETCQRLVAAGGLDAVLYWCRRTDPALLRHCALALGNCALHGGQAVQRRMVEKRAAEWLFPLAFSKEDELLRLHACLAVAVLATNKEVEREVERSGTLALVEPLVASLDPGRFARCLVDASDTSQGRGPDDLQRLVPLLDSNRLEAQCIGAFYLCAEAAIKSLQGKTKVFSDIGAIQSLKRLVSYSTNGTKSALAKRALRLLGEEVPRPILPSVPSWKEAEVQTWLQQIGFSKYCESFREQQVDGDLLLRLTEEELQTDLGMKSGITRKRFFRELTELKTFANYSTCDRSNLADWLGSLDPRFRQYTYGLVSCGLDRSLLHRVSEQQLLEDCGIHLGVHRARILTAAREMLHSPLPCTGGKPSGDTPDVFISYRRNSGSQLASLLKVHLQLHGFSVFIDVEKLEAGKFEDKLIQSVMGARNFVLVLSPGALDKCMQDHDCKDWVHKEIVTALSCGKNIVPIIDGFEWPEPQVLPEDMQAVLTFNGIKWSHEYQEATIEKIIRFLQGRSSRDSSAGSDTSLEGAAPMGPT
Sequence of Mitogen-activated protein kinase 7 (Homo sapiens) (Q13164 whole entry, looked up, the tested form may be a part): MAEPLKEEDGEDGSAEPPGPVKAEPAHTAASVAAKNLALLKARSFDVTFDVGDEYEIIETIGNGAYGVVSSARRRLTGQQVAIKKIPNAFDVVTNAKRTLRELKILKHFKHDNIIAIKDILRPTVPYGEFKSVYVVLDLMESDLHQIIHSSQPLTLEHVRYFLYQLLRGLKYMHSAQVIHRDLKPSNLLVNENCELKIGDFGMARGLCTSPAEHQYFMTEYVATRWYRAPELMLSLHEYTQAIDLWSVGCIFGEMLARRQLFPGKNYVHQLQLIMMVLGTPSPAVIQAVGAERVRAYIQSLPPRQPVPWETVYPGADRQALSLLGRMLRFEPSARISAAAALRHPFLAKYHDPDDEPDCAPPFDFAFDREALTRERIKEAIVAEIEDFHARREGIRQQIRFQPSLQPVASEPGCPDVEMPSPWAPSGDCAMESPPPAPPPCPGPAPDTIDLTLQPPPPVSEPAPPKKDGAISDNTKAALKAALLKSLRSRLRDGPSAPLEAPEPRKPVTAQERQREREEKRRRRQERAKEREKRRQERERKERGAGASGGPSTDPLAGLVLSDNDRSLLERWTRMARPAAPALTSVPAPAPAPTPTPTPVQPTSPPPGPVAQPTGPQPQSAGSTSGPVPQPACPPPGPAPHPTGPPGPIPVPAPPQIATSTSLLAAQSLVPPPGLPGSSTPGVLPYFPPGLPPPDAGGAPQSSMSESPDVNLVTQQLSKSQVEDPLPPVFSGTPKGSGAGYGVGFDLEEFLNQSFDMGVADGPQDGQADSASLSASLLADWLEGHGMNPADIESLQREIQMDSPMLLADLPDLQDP

For `O=C1c2ccccc2C(=O)C1c1ccc(Cl)cc1`, in experiment [1], the red/green cell ratio (normalised) was 0.87 (inactive). Moreover, the normalised cell number in experiment [1] (setting [14]) was determined as 1.18; in [1] (setting [15]) it was 1.03. The fold change in experiment [2] (setting [16]) was 0.921 (inactive); in experiment [2] (setting [17]), 1.21. Besides, the cell count is 7610 in experiment [2] (setting [18]) and 8270 in experiment [2] (setting [19]). Further, the remaining NAD in [3] is 10 nM (inactive).

Regarding `CN(C)[C@@H]1C(=O)C(C(=O)NCN2CCCC2)=C(O)[C@@]2(O)C(=O)C3=C(O)c4c(O)cccc4[C@@](C)(O)[C@H]3C[C@@H]12`, the parasite load remaining in experiment [4] was 26.9% (inactive). Also, the viability in experiment [4] worked out at 99.8%. For the same molecule, the red/green cell ratio (normalised) in experiment [1] is 0.9 (inactive). For the same molecule, the normalised cell number in experiment [1] (setting [14]) turned out to be 1.09; in experiment [1] (setting [15]) it was 0.97. Besides, the fold change in experiment [2] (setting [16]) was 0.855 (inactive); in experiment [2] (setting [17]), 4.3. Further, the cell count in experiment [2] (setting [18]) was 11700; in experiment [2] (setting [19]), 13600. Further, the remaining NAD in [3] was 10 nM (inactive). Also, the luciferase signal in experiment [5] is 112 AU (inactive).

Turning to `CCOC(=O)Nc1nc2ccccc2[nH]1`, the parasite load remaining in experiment [4] was 62.9% (inactive). The viability in experiment [4] amounted to 103%. Besides, the red/green cell ratio (normalised) in [1] is 1.08 (inactive). Further, the values for the normalised cell number in experiment [1] (setting [14]) and in experiment [1] (setting [15]) were 0.9 and 0.97, respectively. In addition, the fold change is 0.84 (inactive) in [2] (setting [16]) and 2.72 in [2] (setting [17]). Besides, the cell count is 8540 in experiment [2] (setting [18]) and 10200 in experiment [2] (setting [19]). Besides, the remaining NAD in experiment [3] is 10 nM (inactive). Moreover, in experiment [5], the luciferase signal is 88 AU (inactive).

Consider `CC(=O)C1C(=O)C=C(C)OC1=O` (centres undefined), for which the red/green cell ratio (normalised) in experiment [1] was 1.08 (inactive). In addition, the normalised cell number in [1] (setting [14]) stood at 0.99; in experiment [1] (setting [15]), 1.07. Further, the figures for the fold change in [2] (setting [16]) and in experiment [2] (setting [17]) were 0.96 (inactive) and 0.723, respectively. In addition, the cell count was found to be 9120 in experiment [2] (setting [18]) and 9500 in experiment [2] (setting [19]). Moreover, in [3], the remaining NAD is 10 nM (inactive).

`CC(=O)Oc1c(C)c(C)c2c(c1C)CCC(C)(CCCC(C)CCCC(C)CCCC(C)C)O2` (centres undefined) came in with an inhibition in [6] of 1.05%. This molecule displayed a score in [7] of -0.71. In experiment [8], this molecule displayed a rescue above control of 1.2. In addition, the cytochrome c release ratio in experiment [9] was determined as 0.62. The molecule also returned an inhibition of aggregation in experiment [10] of 56.3%. The glutamate uptake change in experiment [11] came out at 6.04%. The same molecule had an inclusion score in [12] of 2. The molecule further displayed an aggregation suppression score in experiment [13] of 0.546. Moreover, the parasite load remaining in [4] is 74.6% (inactive). Also, the viability in experiment [4] turned out to be 96%. Also, the red/green cell ratio (normalised) in [1] was 0.9 (inactive). For the same molecule, the figures for the normalised cell number in experiment [1] (setting [14]) and in experiment [1] (setting [15]) were 0.92 and 0.84, respectively. The fold change in experiment [2] (setting [16]) is 0.901 (inactive); in experiment [2] (setting [17]), 1.55. The cell count in experiment [2] (setting [18]) was found to be 11100; in experiment [2] (setting [19]), 12300. The luciferase signal in experiment [5] was 44 AU (inactive).

For the molecule `C[N+](C)(C)C[C@H](O)CC(=O)[O-]`, the parasite load remaining in experiment [4] was 53.1% (inactive). The viability in experiment [4] turned out to be 99.7%. The red/green cell ratio (normalised) in experiment [1] is 1.04 (inactive). Besides, the normalised cell number in experiment [1] (setting [14]) turned out to be 0.94; in experiment [1] (setting [15]), 0.98. The fold change in experiment [2] (setting [16]) was 0.867 (inactive); in experiment [2] (setting [17]), 4.08. Moreover, the cell count amounted to 11500 in experiment [2] (setting [18]) and 13200 in [2] (setting [19]). For the same molecule, in experiment [3], the remaining NAD was 10 nM (inactive). For the same molecule, the luciferase signal in experiment [5] is 32 AU (inactive).

The molecule `CC(=O)O[C@]1(C(C)=O)CCC2C3C[C@H](C)C4=CC(=O)CC[C@]4(C)C3CC[C@@]21C` (some centres undefined) returned an inhibition in [6] of 28.3%. In experiment [7], the score is 0.63. In experiment [8], this molecule showed a rescue above control of 2.76. In addition, the cytochrome c release ratio in experiment [9] was 1.2. This molecule gave an inhibition of aggregation in experiment [10] of 59.1%. In [11], this molecule came in with a glutamate uptake change of 30.6%. This molecule also came in with an inclusion score in experiment [12] of 2.5. This molecule registered an aggregation suppression score in [13] of 0.615. In addition, in experiment [4], the parasite load remaining is 76.4% (inactive) and 20.6% (inactive). For the same molecule, in experiment [4], the viability was 71.8% and 85.5%. The red/green cell ratio (normalised) in [1] was 1.21 (inactive). For the same molecule, the normalised cell number in experiment [1] (setting [14]) stood at 1.07; in experiment [1] (setting [15]) it was 1.3. Besides, the fold change in [2] (setting [16]) is 0.945 (inactive); in experiment [2] (setting [17]) it was 3.26. Besides, the cell count stood at 8680 in experiment [2] (setting [18]) and 9190 in experiment [2] (setting [19]).
